By inhibition is commonly meant the change of the read-out against control, counted positive when it falls.

In all, about 140,000 compounds went through this assay and about 1,400 (1%) were called active. The list comes from a sample in which actives are over-represented; it also holds similar structures and randomly drawn compounds. Values without a mark were called inactive. No stated cut-off is given here; in the data, active means inhibition above about 17%; inactive means the rest.

Neuropeptide Y receptor type 2 (Homo sapiens), sequence (P49146 whole entry, looked up): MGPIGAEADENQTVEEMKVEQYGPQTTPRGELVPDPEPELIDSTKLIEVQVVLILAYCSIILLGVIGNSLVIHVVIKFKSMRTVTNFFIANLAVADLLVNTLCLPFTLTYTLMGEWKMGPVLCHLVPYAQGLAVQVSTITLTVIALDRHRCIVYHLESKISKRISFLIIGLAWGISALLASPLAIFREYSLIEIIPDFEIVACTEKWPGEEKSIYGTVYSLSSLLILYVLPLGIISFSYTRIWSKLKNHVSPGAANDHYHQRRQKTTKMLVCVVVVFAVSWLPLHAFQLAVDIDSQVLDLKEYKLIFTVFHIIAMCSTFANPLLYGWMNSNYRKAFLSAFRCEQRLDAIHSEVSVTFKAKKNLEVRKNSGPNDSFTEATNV

The assay addresses Neuropeptide Y receptor type 2 (Homo sapiens) (UniProt P49146). The assay is described as follows: blockers of human neuropeptide Y Y2 receptor – cell-based, primary screen (AID 793).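 Further: 0% = vehicle with agonist challenge and 100% = reference antagonist with challenge.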 The note with it: NPY-Y2 expressing cells, antagonist mode; at 2.7 µM; hits give high values.
Regarding `COc1ccc(Cl)cc1NC(=O)COC(=O)C(CC(C)C)N1C(=O)C2CC=CCC2C1=O` (stereo not drawn), the inhibition was 3.69%.

As to `COc1cc(Cl)c(C)cc1NC(=O)[C@@H]1CCCN1C(=O)c1cccs1`, the inhibition is 6.63%.

`COc1ccc(-c2nc3ccccc3n2CCC(C)C)cc1OC`: the inhibition was 19.5% (active). In the case of `Cc1ccsc1C(=O)N/N=C/c1ccc([N+](=O)[O-])cc1`, the inhibition was 1.67%. Then `COc1cc(NC(=O)c2cc([N+](=O)[O-])ccc2Br)ccc1NC(=O)c1ccco1`, with 31.7% (active); and `C=CCOC(=O)C1=C(C)OC(N)=C(C#N)C1c1ccc(F)cc1` (stereo not drawn), with 7.81%; and `O=C(NCCN1CCOCC1)c1cc(Sc2cccc(Cl)c2)nc2ccccc12`, with 3.17%.

For `Cc1cccc2cc(CN(Cc3ccc4c(c3)OCO4)Cc3nnnn3C3CCCC3)c(=O)[nH]c12`, the inhibition is -0.14%. Then `COc1cc(/C=C/C(=O)O)cc(S(=O)(=O)Nc2ccccc2SC)c1OC`, with 1.33%; and `Cc1ccccc1OC(=O)Cn1c(C(F)(F)F)nc2ccccc21`, with 20.2% (active); and `CC(Sc1nc2ccccc2c(=O)n1Cc1ccco1)C(=O)c1ccccc1` (stereo not drawn), with 6.17%. Then `Cc1cccc(OCC(O)Cn2c(=N)n(CCN3CCOCC3)c3ccccc32)c1` (stereo not drawn), with 19.8% (active); and `CCN(CC)c1ccc(C2C3CCCCC3(O)CCN2CC(=O)Nc2ccccc2)cc1` (stereo not drawn), with 5.72%; and `Cc1ccc(C(=O)N/C(=C/c2cccnc2)C(=O)O)cc1`, with 2.3%. Then `CCOC(=O)c1ccc(N/C(=N/S(=O)(=O)c2ccccc2)c2ccccc2)cc1`, with 0.02%; and `O=C(Oc1ccccc1)Oc1ccc2c(c1)oc(=O)c1ccccc12`, with 23.1% (active); and `O=C(CN1C(=O)NC2(CCCCCC2)C1=O)NCc1cccs1`, with -3.2%. Regarding `Cc1cc(=O)oc2cc(OCC3CC(c4ccccc4Cl)=NO3)ccc12` (stereo not drawn), the inhibition was 10.7%. Then `CCCc1[nH]nc2c1C(c1c(C)nn(-c3ccccc3)c1Cl)C(C#N)=C(N)O2` (stereo not drawn), with 0.27%; and `CCC1S/C(=N/N=C/c2ccco2)NC1=O` (stereo not drawn), with 2.82%; and `COc1ccccc1N(C(=O)Cn1nnc2ccccc21)C(C(=O)NCc1ccco1)c1ccc(C)o1` (stereo not drawn), with 26.2% (active). As to `CCCCN(CC)C(=O)c1ccccc1Oc1ccccc1`, the inhibition is 9.08%. For `CC(C)N1C(=O)N(c2ccccc2)C(C)(O)CC1(C)C` (stereo not drawn), the inhibition is -1.03%. Then `Cc1cc(C)nc(-n2ncc3c2CC(c2ccc(C(C)C)cc2)CC3=O)n1` (stereo not drawn), with 24.9% (active); and `Cc1cc(C)n(CC(O)CN(c2ccccc2)S(=O)(=O)c2ccc3ccccc3c2)n1` (stereo not drawn), with -0.03%; and `COc1ccc(OCCCC(=O)NCCc2ccccc2)cc1`, with 4.05%. Then `Cc1ccc(NC(=O)NC(=O)CSc2nnc(-c3ccc(OC(F)F)cc3)n2N)c(C)c1`, with 0.74%. Then `Cc1nc2nc3c(cn2n1)C(=O)CC(c1ccccc1)C3` (stereo not drawn), with 2.84%.
